Measurements: ChEMBL document CHEMBL3988442, “University of Dundee, Small-Polar-MMV Screening Library” (2021)
In all, about 48,000 compounds went through this assay and about 13,000 (27%) showed an effect of 50% or more. This is one part of the list.

test system: Wolbachia pipientis; assay: Anti-Wolbachia Cell-Based Screen; format: functional; set-up: scale not given: in the data most compounds retested in dose-response had high values; details: 5 µM

SMILES	Percent Effect [%]
O=C(NS(=O)(=O)c1cnn(-c2ccccc2F)c1)c1ccco1	-14.51
O=C(NCCNc1cnccn1)N1CC=C(c2ccc(O)cc2)CC1	-14.06
COC(=O)N1CCCCC1C(=O)N1CCN(c2ncccc2C)CC1 (stereo not given)	-6.544
Cc1nc(CNC(C)c2ccc(S(=O)(=O)N(C)C)cc2)no1 (stereo not given)	-3.104
COCCn1cnc2ccc(NC(=O)C(C)C)cc2c1=O	110.7
COc1ccc(CNCCC(=O)N2CCc3sccc3C2)cc1O	-10.83
Cc1ccc(C)c(CC(=O)NC2CCCS(=O)(=O)C2)c1 (stereo not given)	-8.397
CCCn1ncc(C(=O)N2CCN(C(=O)c3ccc[nH]3)CC2)c1C	2.425
CCc1nnc2n1CCN(C(=O)Cc1csc(-c3ccco3)n1)C2	-5.069
CCc1cnc(C)nc1NCCc1nc(N)cc(O)n1	1.724
CC(CCN1CCOCC1)NC(=O)c1cccc(C(F)(F)F)c1F (stereo not given)	-6.149
CCN(c1ccc(C(=O)NCc2ccnc(C)n2)cc1)C(C)C	-16.63
C1Cc2nc(CCNc3nc(C4CC4)nc4c3CCNCC4)sc2C1	0.8801
c1ccc(CNc2ncc(CN3CCCN4CCC[C@H]4C3)cn2)cc1	-5.428
CC(C)(C)C(=O)N1CCC(c2noc(C3CCC(=O)N3)n2)CC1 (stereo not given)	136.3
Cl.O=S1(=O)CCC(NCCn2cncc2-c2ccc3c(c2)CCCO3)C1 (stereo not given)	81.24
CCn1c(C2CCCN(Cc3cc(C)cc(C)c3)C2)nn(C)c1=O (stereo not given)	14.99
CS(=O)(=O)NCC1CCCCN1Cc1cccc(C#N)c1 (stereo not given)	20.87
CCc1nc2n(n1)CC(NCc1noc(-c3ccccc3)n1)CC2 (stereo not given)	-10.54
CCOc1ccccc1OC1CCN(C(=O)c2ccc(=O)[nH]n2)CC1	-11.25
Cc1n[nH]c(SCC(=O)NC(c2ccncc2)C(C)C)n1 (stereo not given)	1.831
CC(C)Cn1cncc1CNC(=O)c1cccc(Cn2cccn2)c1	0.1096
CN(C)CCN1C(=O)CO[C@@H]2CN(c3ncc(F)cn3)C[C@H]21	-1.223
Cc1nc(C(=O)N2CCN(C(C)c3ccccc3F)CC2)cs1 (stereo not given)	-7.061

SMILES	Percent Effect [%]
c1cnnc(N2CCCC2CNc2nc3ccccc3o2)c1 (stereo not given)	0.7954
Cc1n[nH]c(C)c1NC(=O)CN1CCCC(CNC(=O)C(C)(C)C)C1 (stereo not given)	3.245
CC(C)c1nc(O)c2nnn(C[C@H]3CCCN(Cc4ccsc4)C3)c2n1	131.3
Cc1cccc(C(=O)NC(C(=O)NCc2ccc(O)nc2)C(C)C)c1 (stereo not given)	103
Cc1noc(CN(C)C(=O)CCn2cnc3ccccc32)n1	-9.657
Cc1cc(CN2CCOC(C)(C(=O)N3CCOCC3)C2)no1 (stereo not given)	109.8
CSC(C)(C)CNC(=O)Nc1cccc(-c2nccn2C)c1	-14.94
Cc1ncc(CNC(CCO)C2CCCCC2)s1 (stereo not given)	-8.339
CCN(CC)C(=O)c1c(Br)cnn1CC	113.9
Cl.c1cc(CNCc2cccc3c2OCCCO3)cc(Cn2cncn2)c1	92.05
COc1cc(C(=O)N2CCC(c3n[nH]c(C4CC4)n3)CC2)ccc1C	15.65
CCOc1ccc(NC2CCN(C)C2=O)cn1 (stereo not given)	-24.45
CCCNc1ncc(-c2cc(C3CC3)nc(N)c2C#N)cn1	97.87
CN1CCN(c2ccc(NC(=O)c3ccccn3)c(C(F)(F)F)c2)CC1	-8.677
N#Cc1cccc(OCC(=O)N(Cc2ccncc2)C2CC2)c1	-1.497
Cn1cc(CN2CCCC(Cn3cc(CCCO)nn3)C2)cn1 (stereo not given)	-7.109
CCn1c(Nc2ccccc2OC)nc2c(C)nn(C)c2c1=O	5.481
Cc1n[nH]cc1C(=O)N1CCCC(c2cccc(-n3ccnc3)n2)C1 (stereo not given)	117.2
COc1ccc(CNCC2CCN(CC(C)O)CC2)c2ccccc12 (stereo not given)	-9.036
O=C(CCCn1cncn1)NC1(c2ccccc2)CCC1	-7.229
CN1CCN(C(=O)N2CCCC2)Cc2cccnc21	-1.039
CC(=O)N[C@@H](CC(C)C)C(=O)N1CCC(n2cc(CO)nn2)CC1	-15.95
Cc1cccc(CN2CCc3c(CNC(=O)CC#N)nn(C)c3C2)n1.O=C(O)C(F)(F)F	-9.631
CCN(C(=O)c1nc2c(s1)CCCN2C(C)=O)C(C)C	127.1

SMILES	Percent Effect [%]
CCOc1cc(CNCc2ncc[nH]2)c(Cl)cc1OC(C)C	-9.365
CCOCCCNc1ncc(-c2cccc(F)c2)c(-c2nccn2C)n1	61.85
O=c1c(CN2CCCCC2)coc2ccc(Cl)cc12	-1.352
CC(C)=CCN1CC2(CCN(Cc3cccc(C#N)c3)CC2)CC1=O	0.9714
c1cnc(OCc2nnc3n2CCN(CC2CC2)C3)nc1	-18.49
Cc1cc(N(C)C)nc(N2CCN(Cc3nccn3C)CC2)n1	-14.83
COCCC(C)NC(=O)N1CCSC(C)(C)C1 (stereo not given)	-17.32
Cc1cc(=O)n2ncnc2n1CC(O)c1ccccc1F (stereo not given)	-9.153
CCc1nc2ccccc2c(=O)n1CC1(O)CCN(S(C)(=O)=O)CC1.Cl	-5.087
Cc1nn(C)c(Cl)c1CNCc1cccnc1N1CCCCC1.Cl	128.1
CCC(CC)CS(=O)(=O)NC(=O)C1CCCC1	-11.88
O=C(NCCCNc1ccc(C(F)(F)F)cn1)c1ccc(F)cc1Br	166.7
Cc1nc(C)c(C(=O)N2Cc3ccccc3OCC2CN(C)C)o1.Cl.Cl (stereo not given)	85.27
O=C(CC1CC1)N(Cc1cccnc1)CC1CCN(C2CCCC2)CC1	-16.06
COCCS(=O)(=O)N(Cc1ccsc1)c1ccccc1	-9.25
O=C(C1CCOCC1)N1CCC2(CCC(C(=O)N3CCCC3)O2)CC1 (stereo not given)	-2.84
CN(Cc1nccn1C)S(=O)(=O)c1cccc(C#N)c1	5.7
Cn1cc(CN2CCC3(CC2)CC(=O)Nc2ccccc23)cn1	-46.12
Cc1csc([C@H]2C[C@@H]3CCN(Cc4cnn(C)c4)C[C@H]3O2)n1	5.32
Cn1nnc2c1CCN(C(=O)C1CCC1)C2COCCN1CCCC1.O=C(O)C(F)(F)F (stereo not given)	-13.51
O=C(c1ccsc1)N1CCc2c(CNc3ncccn3)n[nH]c2C1	-3.042
COCCOc1ccc(-c2noc([C@@H]3CCCN3)n2)cn1	7.967
